Results: PubChem BioAssay (NCI)
Compounds without any hit were thinned out: in the full panel of roughly 83,000, 20% have a hit.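 Assay: single dose, 48 h. Readout: percent growth (0 = no net growth; negative = cell death). Active: <10.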 Unmarked numbers belong to inactive results. Active and inactive are the calls of the source.

What was measured:
Assay in all cases: NCI-60 one-dose screen, 48 h (100 = growth as untreated, 0 = no growth, -100 = all killed)
Settings in all cases: 10 µM unless noted
[1] = test system: DU-145 prostate
[2] = test system: K-562 leukemia
[3] = test system: MALME-3M melanoma
[4] = test system: MDA-MB-231 breast
[5] = test system: RXF 393 renal
[6] = test system: SF-268 CNS
[7] = test system: SF-295 CNS
[8] = test system: SF-539 CNS
[9] = test system: UACC-257 melanoma
[10] = test system: M14 melanoma

In the case of C=C(C)[C@@H]1CC[C@]2(C(=O)N3CCN(C)CC3)CC[C@]3(C)[C@H](CC[C@@H]4[C@@]5(C)CC[C@H](OP(=O)(OCC)OCC)C(C)(C)[C@@H]5CC[C@]43C)[C@@H]12, the growth [1] is reported as 101%, the growth [2] is reported as 29.6% and the growth [3] is reported as 106%. It also gave a growth [4] of 83.6%, a growth [5] of 59.5% and a growth [6] of 87.3%. It also gave a growth [7] of 89.4%, a growth [8] of 84.8% and a growth [9] of 82.9%. The growth [10] was 102%.
In the case of CC1=C(C)C(=O)C(Nc2ccc3c(c2)OCO3)=C(Br)C1=O, the growth [1] is reported as 109%, the growth [2] is reported as 3.43% (active) and the growth [3] is reported as 112%. It also gave a growth [4] of 69.4%, a growth [5] of 105% and a growth [6] of 96.7%. The growth [7] was 96.8%, the growth [8] was 106% and the growth [9] was 94.3%. For the same compound, the growth [10] was 105%.
In the case of Cn1c(SCC(=O)c2ccc(F)cc2)nc2ccccc2c1=O, the growth [1] is reported as 98%, the growth [2] is reported as 76.4% and the growth [3] is reported as 109%. The growth [4] was 91.7%, the growth [5] was 108% and the growth [6] was 99%. The growth [7] was 97.9%, the growth [8] was 98.2% and the growth [9] was 107%. The growth [10] was 95.8%.
CCOC(=O)c1cnc2c(-c3ccc(Cl)c(Cl)c3)cnn2c1 showed a growth [1] of 104%, a growth [2] of 21.7% and a growth [3] of 75.7%. The growth [4] was 81.5%, the growth [5] was 79.7% and the growth [6] was 92.7%. For the same compound, the growth [7] was 82.9%, the growth [8] was 85.9% and the growth [9] was 81.9%. For the same compound, the growth [10] was 60%.
CCN(CC)CCOc1ccc(C(=C(c2ccccc2)C2CCCC2)c2ccc(OCCN(CC)CC)cc2)cc1 was tested, and the growth [1] was 38.3%, the growth [2] was 8.22% (active) and the growth [3] was -0.396% (active). For the same compound, the growth [4] was 24.7%, the growth [5] was -33.4% (active) and the growth [6] was 25.5%. The growth [7] was 60.6%, the growth [8] was 9.14% (active) and the growth [9] was 14.3%. For the same compound, the growth [10] was 30.8%.
In the case of Cc1[nH]c(C(=O)Nc2ccc(C(=O)NCC3CCNCC3)cc2OC(C)C)c(Cl)c1Cl, the growth [1] is reported as 80.2%, the growth [2] is reported as 10.6% and the growth [3] is reported as 80.1%. For the same compound, the growth [4] was 72.3%, the growth [5] was 71.3% and the growth [6] was 76.6%. For the same compound, the growth [7] was 73.5%, the growth [8] was 83.8% and the growth [9] was 101%. For the same compound, the growth [10] was 62.4%.
For Cc1ccc(NC(=O)Nc2nc3ccc([N+](=O)[O-])cc3s2)cc1, the growth [1] was 17.9%, the growth [2] was 10.7% and the growth [3] was -19.2% (active). The growth [4] was 2.83% (active), the growth [5] was -12.1% (active) and the growth [6] was 10.8%. The growth [7] was 0.916% (active), the growth [8] was 14% and the growth [9] was -12.5% (active). For the same compound, the growth [10] was 7.25% (active).
In the case of COc1ccc(C2CC(c3cccc(OCCCCOc4cccc(C5=NOC(c6ccc(OC)cc6)C5)c4)c3)=NO2)cc1 (stereo not given), the growth [1] is reported as 104%, the growth [2] is reported as 45.1% and the growth [3] is reported as 110%. The growth [4] was 99.9%, the growth [5] was 114% and the growth [6] was 108%. It also gave a growth [7] of 101%, a growth [8] of 111% and a growth [9] of 96.9%. For the same compound, the growth [10] was 90.5%.
N#Cc1c(-c2cccs2)cc(-c2cnccn2)nc1SCC(=O)N/N=C/c1ccccc1 was tested, and the growth [1] was 14%, the growth [2] was 46.5% and the growth [3] was 4.87% (active). The growth [4] was 46.5%, the growth [5] was -16.4% (active) and the growth [6] was 56.4%. For the same compound, the growth [7] was 60.9%, the growth [8] was 56.1% and the growth [9] was 68.2%. The growth [10] was 37%.
With O=C1[C@H]2Cc3c([nH]c4ccccc34)[C@H](c3ccc(Br)cc3)N2C(=O)CN1C1CCN(CC2CCCCC2)CC1 the growth [1] was 79.4%, the growth [2] was 6.13% (active) and the growth [3] was 72.5%. The growth [4] was 76.5%, the growth [5] was 62.6% and the growth [6] was 66.8%. It also gave a growth [7] of 113%, a growth [8] of 75.3% and a growth [9] of 97.4%. For the same compound, the growth [10] was -17.4% (active).
COc1ccc(/C(=N\N=C(N)N)c2ccc(Cl)cc2)cc1OC showed a growth [1] of 90.3%, a growth [2] of 49.6% and a growth [3] of 90%. The growth [4] was 71%, the growth [5] was 54.3% and the growth [6] was 59.9%. It also gave a growth [7] of 71.8%, a growth [8] of 83% and a growth [9] of 90.2%. It also gave a growth [10] of 65.5%.
CN1CCN(Cc2ccc(NC(=O)c3cncc(C#Cc4cnc5ccc(OCCCS(C)(=O)=O)nn45)c3)cc2C(F)(F)F)CC1 was tested, and the growth [1] was 1.01% (active), the growth [2] was 5.44% (active) and the growth [3] was -80.5% (active). For the same compound, the growth [4] was -20.7% (active), the growth [5] was -79.6% (active) and the growth [6] was -45.8% (active). For the same compound, the growth [7] was 0.237% (active), the growth [8] was -68.4% (active) and the growth [9] was -27.6% (active). For the same compound, the growth [10] was -78.9% (active).
For CCC(=C(c1ccc(OCCN(C)C)cc1)c1ccc(OCCN(C)C)cc1)c1ccc(Cl)cc1, the growth [1] was -28.8% (active), the growth [2] was -16.7% (active) and the growth [3] was -83.7% (active). For the same compound, the growth [4] was -79.5% (active), the growth [5] was -85.4% (active) and the growth [6] was -37.1% (active). For the same compound, the growth [7] was -72.2% (active), the growth [8] was -82.8% (active) and the growth [9] was -69.8% (active). The growth [10] was -66.3% (active).
